Hit rate of the full screen: of about 330,000 compounds, about 1,500 (0.45%) were called active. This is one part of a sample in which actives are shown more often than they occur. Values without a mark were called inactive. No stated cut-off is given here; in the data, active means inhibition above about 45% (passing the limit was not always enough); inconclusive means no clear call, values can overlap the other calls.

The target in the assay is Ubiquitin-conjugating enzyme E2 N (Homo sapiens) (UniProt P61088). Description: UBC13 polyubiquitin chain formation inhibitors, primary screen, biochemical, TR-FRET, uHTS (AID 485273). The following applies: at 20 µM, stronger effect = higher value. Background: In TR-FRET formats the signal depends on donor and acceptor labels being close together.
Ubiquitin-conjugating enzyme E2 N (Homo sapiens), sequence (P61088 whole entry, looked up): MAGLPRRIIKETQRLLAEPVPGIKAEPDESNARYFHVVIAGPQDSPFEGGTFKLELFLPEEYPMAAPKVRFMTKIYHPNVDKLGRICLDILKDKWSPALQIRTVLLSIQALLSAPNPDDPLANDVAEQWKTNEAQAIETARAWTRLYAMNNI
What is called inhibition is the change of the read-out against control, counted positive when it falls. As to `Cc1c(C(=O)Nc2ccccc2)sc2nc3n(c(=O)c12)CCCCC3`, the inhibition was -3%.

On to `OCCNc1nc(Nc2ccc(Cl)c(Cl)c2)nc2ccccc12`, for which the inhibition is 68.2% (active).

For the compound `CCCOc1ccc(Cl)cc1Nc1nc(NCCO)nc(N2CCCC2)n1`, the inhibition is 60.4% (active).

As for `CCC1(CC)Cc2ccccc2-c2nc(CCl)[nH]c(=O)c21`, the inhibition was 9%.

As for `COc1ccc(OC)c(-c2csc(NC(=O)C3=NNC(=O)CC3)n2)c1`, the inhibition is -3.9%.

In the case of `COc1cccc(CN(C)CC(O)COC(c2ccccc2)c2ccccc2C)c1` (stereo not drawn), the inhibition was 19.2%.

As to `COc1cc(OC)cc(-c2sc3ccc(OC)cc3c2-c2ccc3cc[nH]c3c2)c1`, the inhibition was 9.4%.

For `CCOc1ccc2nc(N(CCCN(C)C)C(=O)c3ccc(C(=O)c4ccccc4)cc3)sc2c1`, the inhibition was 87.8% (active).

Turning to `CCCC[C@@H]1CN=C(N)N1CCc1cccc(F)c1`, the inhibition was 13.5%.

`CCCC[C@@H]1CN=C(N)N1CCc1cc(C(F)(F)F)cc(C(F)(F)F)c1`: the inhibition is 66.9% (active).

In the case of `COc1ccccc1NC(=O)CSc1nnc(-c2ccoc2C)n1CCc1ccccc1`, the inhibition was 94.2% (active).

`O=C(O)/C(=C/c1cccnc1)NC(=O)c1ccccc1`: the inhibition is 7.7%.

On to `CN(C)C(=O)c1ccc2c(c1)C1C3CCC(C3)C1C(c1ccccc1)N2` (stereo not drawn), for which the inhibition is -13.6%.

For the compound `CC1(C)O[C@@H]2[C@H](O1)[C@@H](COS(=O)(=O)O)O[C@H]2n1cnc2c(=O)[nH]cnc21`, the inhibition is -0.9%.

For `Cc1c(Cl)cnc(NC(=O)COC(=O)C2CCCC2)c1Cl`, the inhibition was 3.7%.

As for `N/C(=N\OC(=O)CCc1ccccc1)c1ccc(Cl)cc1`, the inhibition is 3.8%.

With `CCCN1CCN(C(=O)CCCNC(=O)c2ccc(Cl)cc2)CC1`, the inhibition was -6.8%.

Consider `CCOC(=O)[C@@H]1[C@H]2COc3cc(OC)ccc3[C@@H]2N2C(=O)N(c3cccc(C)c3)C(=O)[C@@]12C`, for which the inhibition was -7.1%.

`Cc1nonc1C1CCCN1Cc1nc(-c2ccc(F)cc2F)oc1C` (stereo not drawn): the inhibition was 0.7%.

In the case of `Cc1ccc2c(c1)C(c1ccccc1)N(C(=O)c1ccc(S(=O)(=O)N3CCOCC3)cc1)CC(=O)N2` (stereo not drawn), the inhibition was 0.9%.

Consider `COc1ccc(C=C(C#N)C#N)c(CSc2ccccn2)c1`, for which the inhibition was 3.1%.

For `C#CCOCCOCCOCCNc1nc(N2CCN(C(=O)[C@H](CCC(=O)O)n3cc(C(N)CO)nn3)CC2)nc(N2CCN(C(=O)[C@H](CCCCN)n3cc(C(N)CC(C)C)nn3)CC2)n1` (stereo partly drawn), the inhibition was -3.6%.

`CCOc1ccc(Nc2nc(Cc3nnc(SCC(=O)c4ccc(C)cc4)o3)cs2)cc1`: the inhibition is 1.3%.

As for `COc1ccccc1NC(=O)CCN1CCN(c2ccc(Cl)cc2)CC1`, the inhibition is -6%.

Take `CCOC(=O)c1ccc(NC(=O)c2nc[nH]c2C(=O)NCc2ccccc2)cc1`: the inhibition is 65% (active).

As for `CCCCN1C(N)=NC[C@@H]1Cc1ccccc1`, the inhibition was -6.3%.

Turning to `COc1ccc(NC(=O)c2sc3nc(C)nc(N4CCN(c5ccccn5)CC4)c3c2C)c(OC)c1`, the inhibition is 5.6%.

As to `CCN(CC)CCNC(=O)c1ccc(NC(=O)c2cc(-c3ccncc3)nc3ccccc23)cc1`, the inhibition is 89.7% (active).

In the case of `COc1ccc(C(CNC(=O)c2cccc(NS(=O)(=O)c3ccc(C)c(F)c3)c2)N2CCCC2)cc1` (stereo not drawn), the inhibition is 55.5% (active).

Turning to `CN(C)c1nc(-c2cccnc2)nc(-c2ccc(Cl)cc2)c1C#N`, the inhibition was -0.5%.

Turning to `Cc1ccccc1CCNC(=O)C1CCC(=O)N(Cc2ccc(Cl)cc2)C1` (stereo not drawn), the inhibition is 1.4%.

As for `COc1ccc(CNS(=O)(=O)c2ccc(NC(=O)N3CCCCC3)cc2)cc1`, the inhibition was -9.2%.

For `CCOC(=O)C1CCN(Cc2coc3ccc(Cl)cc3c2=O)CC1`, the inhibition is -15.5%.

These data come from PubChem BioAssay AID485273 (Sanford-Burnham Center for Chemical Genomics, 2010).
